In all, about 59,000 sequences were measured (the read-out: median about -0.00055, lowest 2% from about -2 on). Only a selection was taken, and the lowest values are over-represented in it overall.
Assay: Identification of proteins required for the processing of the EWS-FLI1 nascent transcript;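 also: robust z of luciferase light less the median z of siRNAs with the same seed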
Conditions: TC32 Ewing sarcoma NR0B1-luc vs CMV-luc (EWS-FLI1 target promoter against control promoter), 48 h; screened at 20 nM (by protocol)
Outline: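 Genome-wide siRNA screen (Ambion v4.1, three siRNAs per gene, 20 nM final, RNAiMax) in Ewing sarcoma TC32 cells carrying NR0B1-promoter or CMV-promoter luciferase; OneGlo luciferase read 48 h post-transfection. Data normalized, z-score-MAD transformed and seed-adjusted.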
For UAGGCUUAGAGGUCCCAGC against LACRT, the seed-corrected z-score was 2.39. In the case of UAUCAGACAAUUCAUCCGG against LONRF2, the seed-corrected z-score is reported as -0.662. Sequence UGUGGUCAAAGAGGAGAUG against SH3TC2 has a seed-corrected z-score of -2.8. UAUGAUUAAGAAUGAAACC against OR6C1 gave a seed-corrected z-score of 0.426. In the case of UCCAUAUCCCAUGACAUGC against SLC17A6, the seed-corrected z-score is reported as -0.139. For UAUCUUGAGAGGUGCCUCC against THRAP3, the seed-corrected z-score was 1. For UUCUGGAUCCCAAAUAGUG against ARHGAP19, the seed-corrected z-score was 0.0206. For AUGCUUAUAGUUGUUCUUC against POU1F1, the seed-corrected z-score was -2.19. In the case of UUUGCAUUCAUAAAGAAUU against ING3, the seed-corrected z-score is reported as -0.246. With UAAGCAUCUCACAAAAUCG against MITD1 the seed-corrected z-score was -0.778. ACAUCACAAAGUAUUAAUC against LOC643855 gave a seed-corrected z-score of 0.14. With UGAGUUGCAGUCCUCCACG against C9orf173 the seed-corrected z-score was -2.17. With UACCCAAUAAAGGUCUACC against LMO2 the seed-corrected z-score was 0.642. Sequence AUAGAAUCUAGGGAAAUAG against HBD has a seed-corrected z-score of 1.15. Sequence UCUCAGGAUAGGAACCACC against SPRR2G has a seed-corrected z-score of -0.114. AAUGAAGGAACCAUUGCCC against IL18BP gave a seed-corrected z-score of 1.21. With UUCAUUAAGAAGCACCUGG against NDFIP2 the seed-corrected z-score was 0.91. UACGUGCCGAGUCAUCAGU against DOK4 showed a seed-corrected z-score of -2.12. UAUUCUGAGAUGCGAAGGC against SLC26A11 showed a seed-corrected z-score of 0.879. UCUCUUUUAGGUGGUUUGG against RNPS1P1 showed a seed-corrected z-score of -2.12. Work on UCUAGGACAGCUCUUAUCC against EDEM3 yielded a seed-corrected z-score of 0.599. For UAUACUCCCGCACAUAGCC against PI4KA, the seed-corrected z-score was -0.673. Sequence UAAGUACUCUCAACACUGC against PIN4P1 has a seed-corrected z-score of 0.00579. Sequence UAAGUUGCGAGCGUAGUGG against GAL3ST4 has a seed-corrected z-score of -3.11. Work on ACAGAUAUUGUAAAUCUCC against TMEM14C yielded a seed-corrected z-score of 0.508. With UCAGGAGCAAAGCUUCUUC against VNN3 the seed-corrected z-score was 0.325. In the case of UCUAGGAAAAGGACUCGGC against IKZF2, the seed-corrected z-score is reported as 0.168. AUAUUAAGCAGACAACUCC against DIRC2 gave a seed-corrected z-score of 0.227. In the case of UACUCGCUCACCACAAAGG against SRSF4, the seed-corrected z-score is reported as -0.234. Sequence AUCGGCAUUAAGAAUGUAG against EIF3L has a seed-corrected z-score of -0.237. In the case of UUCGAUUGAAAGAAGGCCU against MYOZ1, the seed-corrected z-score is reported as -0.336. Sequence UGUGCACUAAUGCGAAUCG against MYO5C has a seed-corrected z-score of -0.13. In the case of UCUUGGUACUGGAUGCAGC against LOC645166, the seed-corrected z-score is reported as 1.33. AGUUAUAUCAGUCGUGAUC against FERMT2 gave a seed-corrected z-score of 0.187. Work on UCCCUGACAACUCCAGGGU against CLDN9 yielded a seed-corrected z-score of 0.379. Sequence AAAGGUACUCUUGGGCAGG against EEF1G has a seed-corrected z-score of -0.242. UUCUUUCUCACGGUCACUC against LOC728445 showed a seed-corrected z-score of -0.746. AUAGCUGUGAGACAUCAGG against PRCD showed a seed-corrected z-score of -2.08. In the case of UGUAGUGACAUCUCCGCCU against MCFD2P1, the seed-corrected z-score is reported as 0.515. In the case of UUUCACUCAACCAUCAUUG against HOPX, the seed-corrected z-score is reported as -0.598. Work on UUCUGCUUCAUGUUGAGCC against RECQL4 yielded a seed-corrected z-score of -0.111. Work on UCGAUGAACAACCAUAUGC against PRKAA2 yielded a seed-corrected z-score of 0.499. Sequence AAAUAUCCCAUAAUCAGUG against LYZ has a seed-corrected z-score of -0.541. Sequence UUGGCGUUCAUAAGCCGCC against PTRH1 has a seed-corrected z-score of 0.961. With UUCUGAUCCUGGAUGUUGC against R3HDM1 the seed-corrected z-score was 0.205. In the case of UUUGGGAUCUAUCAAUUUG against HNRNPDL, the seed-corrected z-score is reported as 0.695. With AAAGUGCCCAAAACGAUGG against ATP2B3 the seed-corrected z-score was 0.438. UCUGGUUCCUCGGCGAAGU against PRSS53 showed a seed-corrected z-score of -2.84. With UAAAUCUGCUCUCCUUUCC against LY86 the seed-corrected z-score was 0.785. For UCCUUGACGACAACUUUCC against LOC642677, the seed-corrected z-score was -1.2. For UAAUCGAAAAACUUCAAUG against CLN5, the seed-corrected z-score was -0.147. Sequence AUAGAGGUGAGGGUCAUGC against TGFBI has a seed-corrected z-score of -2.38. AACUGAGUUGUAGAGCUGC against IL12RB1 showed a seed-corrected z-score of -0.226. Work on AUUGUAACCAGUCACGUAC against FLRT3 yielded a seed-corrected z-score of 0.235. With UUUGCUCCCACCAAAUACC against KLHDC1 the seed-corrected z-score was 1.18. In the case of UUCAAUGCAUACAUAGAGC against ZNF585A, the seed-corrected z-score is reported as 0.552. In the case of UGCCGUUUCAUCUUGUACC against NKX2-4, the seed-corrected z-score is reported as -2.69. UGUCAUCCCAUCAAUGACU against PPIC showed a seed-corrected z-score of -0.679. In the case of UAUUUUGCAAUAUCUUCUC against SLU7, the seed-corrected z-score is reported as -0.229. Sequence UAAGCAUAUAUUCCCGUAC against CDC7 has a seed-corrected z-score of 0.52. With UAUGUCGUCUUGGAGAUCG against SNRNP27 the seed-corrected z-score was -0.0915. In the case of AAAACAUACAUUGACUUGC against LINC01098, the seed-corrected z-score is reported as -0.153. Work on ACAGUUGCCCUUGUCCUGG against LOC440292 yielded a seed-corrected z-score of -3.34. With UUAACUGCACCAUCAGUGU against S100A8 the seed-corrected z-score was -3.04. Sequence UACAAUUACAUCAUCGUCC against GLT8D2 has a seed-corrected z-score of -0.139. In the case of UUCUGGAGCAGACCUGUCC against DKK4, the seed-corrected z-score is reported as 0.057. For UCUGAAACAAUCCUCACUC against LINC00598, the seed-corrected z-score was -0.139. With UAACUAGUUUUCUUGUCCC against CARD6 the seed-corrected z-score was 0.329. UUUGCUCUCAUUCUCCGCA against SF3B5 gave a seed-corrected z-score of -3.03. UAAAGAGUAAAGGUCUUCC against ZNF540 gave a seed-corrected z-score of 0.799. UCUUGAUAAGAGACCAGCU against PRR3 gave a seed-corrected z-score of 0.373. With UUAGAUACGACAUAAGCAG against PGAP1 the seed-corrected z-score was 0.122. UCUUCUUUAUGUACCACCG against CDC37L1 gave a seed-corrected z-score of 0.00159. For UUUCAAUCUUGUCUGAGGC against COX11, the seed-corrected z-score was -0.764. UCUUUAUCACGGUCAAAUG against GPALPP1 showed a seed-corrected z-score of -0.108. Work on UAUUAGCACAGUGUAAGGC against PDE10A yielded a seed-corrected z-score of -0.276. Sequence AUCUUGGUAACAAACUUGG against TRPV4 has a seed-corrected z-score of -3.43. For UGGUAGUUCACGUUGAGCC against CASKIN2, the seed-corrected z-score was -2.53. With AAAGCCAGGAGUUCCGCUG against GNG8 the seed-corrected z-score was -0.7. AUAUGUGCAGUCUUCUCCC against LINC00200 showed a seed-corrected z-score of -0.44. Sequence UCAGGUGCAAUUGGGAGCU against TCEB1P3 has a seed-corrected z-score of -2.71. UUCUUUCAAAUUUCGGUUG against SOX13 gave a seed-corrected z-score of 0.262. UUACCUAUCCCUGAGACAC against MICAL2 showed a seed-corrected z-score of 0.383. For UACAACAAUAGCCACAGCU against OR52W1, the seed-corrected z-score was -2.15.
